Source: PubChem BioAssay AID651616 (The Scripps Research Institute Molecular Screening Center, 2012)
The campaign covered roughly 5,600 compounds. About 4,400 (79%) were called active. Rule as the data show it: active = inhibition above about 27%; inactive = the rest. The set was probably picked from earlier hits. These entries were drawn from the full list.

What follows are compounds tested against Fructose-bisphosphate aldolase (Mycobacterium tuberculosis (strain ATCC 25618 / H37Rv)) (UniProt P9WQA3) (assay: M. tuberculosis aldolase blockers, biochemical, fluorescence, strain H37Rv, confirmation (AID 651616;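 also: 0% = vehicle wells and 100% = reference inhibitor wells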)). Details: purified M. tuberculosis FBA, fluorescence read-out, at 1 µM, active compounds read high.
Sequence of Fructose-bisphosphate aldolase (Mycobacterium tuberculosis (strain ATCC 25618 / H37Rv)) (P9WQA3 whole entry, looked up): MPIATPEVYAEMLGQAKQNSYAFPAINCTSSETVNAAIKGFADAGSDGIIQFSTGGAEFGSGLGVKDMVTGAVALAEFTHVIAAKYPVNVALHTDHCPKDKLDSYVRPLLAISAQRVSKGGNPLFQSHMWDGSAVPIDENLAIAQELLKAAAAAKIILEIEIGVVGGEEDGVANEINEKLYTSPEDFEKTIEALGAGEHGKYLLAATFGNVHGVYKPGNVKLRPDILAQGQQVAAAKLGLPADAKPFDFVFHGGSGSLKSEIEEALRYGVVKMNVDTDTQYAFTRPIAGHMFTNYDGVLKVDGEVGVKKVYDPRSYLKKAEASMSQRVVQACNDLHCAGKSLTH
With `CC(C)C1Nc2c(C(=O)O)cccc2C(Nc2ccccc2C(=O)O)C1(C)C` (centres undefined) the inhibition was 95.8% (active).
With `COC(=O)COc1cc(C)cc2oc(=O)c3c(c12)CCCC3` the inhibition was 124% (active).
In the case of `COC(=O)CSc1nc(C)c2ccc(OC)cc2n1`, the inhibition is reported as -3.91% (inactive).
`CCN1CCc2c(C#N)c(NCc3ccccc3)nc(NCCO)c2C1` was tested, and the inhibition was 175% (active).
For `Cc1ccsc1C(=O)N[C@@H](C)c1nnc2ccccn12`, the inhibition was 125% (active).
For `COc1ccc(C2C3=C(CCCC3=O)N(CC(=O)O)C3=C2C(=O)CCC3)cc1`, the inhibition was 128% (active).
For `CN(CCOc1ccccc1)C(=O)c1cc(-c2ccco2)nc2ccccc12`, the inhibition was 5.04% (inactive).
For `Cc1ccc(-c2nc3ccccc3[nH]c2=O)cc1`, the inhibition was 74.3% (active).
`COCCNc1cc(-c2ccccc2)nc2cc(-c3cccc(F)c3)nn12` was tested, and the inhibition was 133% (active).
For `CCCC1OC23CCCCC2C(C#N)(C#N)C1(C#N)C(=N)O3` (centres undefined), the inhibition was -0.85% (inactive).
With `c1cc(-c2ccc3[nH]ccc3c2)n2ccnc2c1` the inhibition was 79.6% (active).
In the case of `CC(C)CN1CCNC(=O)C1CC(=O)N(C)CC1CCOCC1` (centres undefined), the inhibition is reported as 138% (active).
`OC[C@@H]1CN(Cc2cccs2)C[C@H](n2cnc3c(Nc4ccccc4)ncnc32)O1` was tested, and the inhibition was 90.6% (active).
For `Cc1cnc(C(=O)OCC(=O)N2CCc3ccccc32)cn1`, the inhibition was 108% (active).
`CC1=CC2=NC(=O)CC(C)(C(=O)N(CC(=O)NC(C)(C)C)Cc3ccccc3)N2C=C1` (centres undefined) was tested, and the inhibition was 4.13% (inactive).
For `CC(C)(C)Nc1c(-c2cccs2)nc2ccccn12`, the inhibition was 146% (active).
`O=C(CN1C(=O)c2cccc3cccc(c23)C1=O)N1CCCCC1` was tested, and the inhibition was 70.8% (active).
`COc1cccc(NC(=O)CN(C)CC(=O)Nc2ccc3c(c2)CCC3)c1` was tested, and the inhibition was 89% (active).
`Cc1ccc(C2Nc3ccccc3C(=O)N2CCN2CCNC2=O)cc1` (centres undefined) was tested, and the inhibition was -6.16% (inactive).
For `CCOC(=O)c1c(-c2ccccc2)oc2ccc(OCC(N)=O)cc12`, the inhibition was 148% (active).
For `Cc1ccc2nc(/C(C#N)=C\c3ccc(OC(=O)c4cccs4)cc3)[nH]c2c1`, the inhibition was 53.5% (active).
In the case of `COCCCNC(=S)NCCNc1nc2cc(C)c(C)cc2cc1C#N`, the inhibition is reported as 91.5% (active).
`CN1C(=O)c2ccc(NC(=O)c3c(F)c(F)c(F)c(F)c3F)cc2C1=O` was tested, and the inhibition was 822% [above what the read-out allows, likely interference] (active).
`CCOc1ccc2nc(NCCNS(=O)(=O)c3ccccc3)c(C#N)cc2c1` was tested, and the inhibition was 19.6% (inactive).
With `CN(C)S(=O)(=O)c1ccc(N/C=C(\[N+](=O)[O-])S(=O)(=O)c2ccccc2)cc1` the inhibition was 2.34% (inactive).
For `CCN(CC)c1ccc2cc(C(=O)O)c(=O)oc2c1`, the inhibition was 22.1% (inactive).
In the case of `c1ccc(Cc2c(-c3ccco3)nc3c4ccccc4ccn23)cc1`, the inhibition is reported as 137% (active).
In the case of `CN1CCN(CCCNC(=O)c2ccc(/C=C3\Oc4ccccc4N(Cc4ccc(Cl)cc4)C3=O)cc2)CC1`, the inhibition is reported as -4.52% (inactive).
`CCOC(=O)c1cc2cc(C)ccc2[nH]1` was tested, and the inhibition was 50.4% (active).
In the case of `CN1c2ccc(C=O)c3c(C=O)ccc(c23)N(C)C1(C)C`, the inhibition is reported as 21.7% (inactive).
In the case of `CCN1CCN(C(=O)c2cc3cc4ccc(OC)cc4nc3s2)CC1`, the inhibition is reported as 96.2% (active).
For `CC[C@@H]1Cc2cc(O)ccc2C2=C1c1ccc(O)cc1C[C@H]2CC`, the inhibition was 109% (active).
`O=C1OCCN1C(=O)[C@H]1[C@H](c2ccc(F)cc2)C(c2ccccc2)=NN1c1ccc(Br)cc1` was tested, and the inhibition was 65.6% (active).
With `COc1ccc2sc(-c3ccc(N(C)C)cc3)c(-c3ccc4cc[nH]c4c3)c2c1` the inhibition was 59.8% (active).
In the case of `CCOC(=O)c1[nH]c2ccc(OC)cc2c1NC(=O)N1CCOCC1`, the inhibition is reported as 130% (active).
With `Cc1ccc(S(=O)(=O)N2CCN(C(=O)CSc3cc(C)ccc3C)CC2)c(C)c1` the inhibition was 164% (active).
With `CCOC(=O)c1c(-c2ccccc2)oc2ccc(OCC(=O)NN)cc12` the inhibition was 108% (active).
With `Cc1cc(=O)n2[nH]c(-c3cccc(Cl)c3)cc2n1` the inhibition was 107% (active).
`CC(C)(C)C(=O)Nc1cccc(-c2ccc[nH]2)n1` was tested, and the inhibition was 76.9% (active).
With `CCCc1cc(=O)n2[nH]c(C)c(-c3ccc(Cl)cc3)c2n1` the inhibition was 123% (active).
With `COc1ccc2c(c1OC)C(=O)N(c1ncn[nH]1)C2` the inhibition was 85.2% (active).
With `Cc1cc(C)c2c(NC(=O)C3CC3)nn(C)c2n1` the inhibition was 87.2% (active).
In the case of `Nc1ccccc1C(=O)NC1CCCCNC1=O` (centres undefined), the inhibition is reported as 151% (active).
`CCCCn1c(-c2cccc(C)c2)nc2cc3[nH]c(=O)c(C(C)C)nc3cc21` was tested, and the inhibition was 34.1% (active).
With `O=C(Nc1cccc2ccccc12)N1CCC2(CC1)OCCO2` the inhibition was 124% (active).
For `CC(C)n1ncc2c(C(=O)NCc3ccccc3CN(C)C)cc(C3CC3)nc21`, the inhibition was 144% (active).
For `CCc1c(C)nc2cc(-c3cccs3)[nH]n2c1=O`, the inhibition was 26.8% (inactive).
In the case of `Cc1cc(C)nc(SCc2cn3c(C)cc(C)nc3n2)n1`, the inhibition is reported as 102% (active).
`COCc1cc(=O)[nH]c2cc(NC(=O)C(F)(F)F)c(C)cc12` was tested, and the inhibition was 73% (active).
`Cc1cc(=O)oc2c3c(cc(OCC(=O)NCC(O)c4ccccc4)c12)OC(C)(C)CC3` (centres undefined) was tested, and the inhibition was 62% (active).
For `CCCn1c(=O)c(-c2ccccc2)c(O)c2ccccc21`, the inhibition was 94.4% (active).
In the case of `COc1cccc(NC(=O)CN(C)C(=O)/C=C/c2cc(OC)ccc2OC)c1`, the inhibition is reported as 105% (active).
With `CCC(=O)Nc1c(S(=O)(=O)c2ccccc2)c2nc3ccccc3nc2n1Cc1ccccc1` the inhibition was 173% (active).
In the case of `CNc1nc(-c2ccccc2)cc(-c2ccccc2)n1`, the inhibition is reported as 76.6% (active).
In the case of `COc1ccc2[nH]c3c(=O)n(Cc4ccco4)cnc3c2c1`, the inhibition is reported as 8.42% (inactive).
For `O=C(O)/C=C/c1cn(-c2ccccc2)nc1-c1cccs1`, the inhibition was 92.4% (active).
In the case of `Cc1cc(S(=O)(=O)c2cc3ccc(O)c(C)c3oc2=O)ccc1F`, the inhibition is reported as 44.7% (active).
In the case of `O=C(NCCN1CCOCC1)c1ccc2c(c1)N(Cc1ccc(Cl)cc1)CCS2`, the inhibition is reported as 56.6% (active).
For `COc1cc(OC)cc(C(=O)Nc2ccc(-c3nc4ccccc4o3)c(O)c2)c1`, the inhibition was 148% (active).
In the case of `CCCCNc1c(-c2cccc(Sc3ccc(OC)cc3)c2)nc2ccccn12`, the inhibition is reported as 35.1% (active).
`Cn1cccc1-c1nc2ccccc2n1C` was tested, and the inhibition was 13.3% (inactive).
In the case of `CC1(C)CC(=O)c2cc(OCC(=O)NCC3CCCO3)ccc2O1` (centres undefined), the inhibition is reported as -1.83% (inactive).
In the case of `O=C(CCc1ccccc1)Nc1cccc(-c2nnc(-c3ccco3)o2)c1`, the inhibition is reported as 91% (active).
`COc1ccc2c3c(c(=O)oc2c1OCC(=O)C(C)(C)C)CCCC3` was tested, and the inhibition was 60.2% (active).
In the case of `Brc1cnc2ccccc2c1N1CCCCC1`, the inhibition is reported as 83.3% (active).
`CCOC(=O)NN1C(=O)c2ccccc2NC1c1cccc(O)c1` (centres undefined) was tested, and the inhibition was 136% (active).
In the case of `COc1ccc2oc(=O)c(C(=O)N3CCCC3)cc2c1`, the inhibition is reported as 113% (active).
`O=C(Nc1ncc2c(n1)-c1ccccc1OC2)c1ccc(Cl)cc1` was tested, and the inhibition was 93.8% (active).
In the case of `CC(C)OCCCNc1ncnc2c1[nH]c1ccc(F)cc12`, the inhibition is reported as 132% (active).
With `CC(=O)N1C(=O)/C(=C2\SC(=S)N(NC(=O)c3ccc(O)cc3)C2=O)c2ccccc21` the inhibition was 10.4% (inactive).
In the case of `COc1ccc(-c2nc3cc(C)ccn3c2NC2CCCCC2)cc1SC1CCCCC1`, the inhibition is reported as 53.2% (active).
In the case of `Cc1ccc(-n2c(=O)c(C#N)cc3c(=O)n4ccccc4nc32)cc1C`, the inhibition is reported as 21.8% (inactive).
For `CN(C(=O)c1cc2c(=O)n3ccccc3nc2s1)C1CCCCC1`, the inhibition was 50.9% (active).
With `CN(C)CCCNC(=O)c1ccc2[nH]c3ccccc3c2c1` the inhibition was 103% (active).
In the case of `Cc1nc(NCCN)c(C#N)c2c1COC(C)(C)C2`, the inhibition is reported as 88.6% (active).
`O=C(NCCN1CCN(Cc2ccccc2)CC1)c1cc2c(=O)[nH]c3ccccc3c2s1` was tested, and the inhibition was 133% (active).
`O=C(NCCN1CCOCC1)c1cc(-c2cccs2)nc2ccccc12` was tested, and the inhibition was 8.64% (inactive).
In the case of `CC12CCC(C(=O)N3CCN(c4ncccn4)CC3)(c3nc4ccccc4nc31)C2(C)C` (centres undefined), the inhibition is reported as 195% (active).
For `CCOC(=O)N1CCN(C(=O)c2cc3c(ccc4ccccc43)oc2=O)CC1`, the inhibition was 4.05% (inactive).
With `COc1ccccc1NC(=O)COc1ccc(C(=O)OCC(=O)N(C(C)C)C(C)C)cc1OC` the inhibition was 0.36% (inactive).
With `Cc1ccc(NC(=O)CN(C)C(=O)COC(=O)c2nccnc2N)cc1` the inhibition was 4.29% (inactive).
`O=C(NCc1ccccc1)c1onc(CSc2nc3ccccc3[nH]2)c1C(=O)NCc1ccccc1` was tested, and the inhibition was 74.2% (active).
`CC(C)=NN1C(=O)c2ccccc2NC1(C)C` was tested, and the inhibition was 178% (active).
In the case of `Nc1ccccc1-c1nc2ccncc2[nH]1`, the inhibition is reported as 3.13% (inactive).
For `COc1ccc(NC(=O)N2CCC(Cc3ccccc3)CC2)cc1`, the inhibition was 40.8% (active).
In the case of `COC(=O)c1cc(-c2cccs2)nc2ccccc12`, the inhibition is reported as 136% (active).
In the case of `CCc1cc(=O)oc2c(C)c(OCC(=O)N3CC[C@@]4(O)CCCC[C@H]4C3)ccc12`, the inhibition is reported as 130% (active).
With `CCCCOc1ccc(-c2nnc(-c3ccco3)o2)cc1` the inhibition was 174% (active).
With `COc1cc(C(F)(F)F)nc2c(Br)c(C(C)(C)C)nn12` the inhibition was 66.4% (active).
For `CCc1c(C)c2ccc(OC3CCCCC3=O)cc2oc1=O` (centres undefined), the inhibition was 99.7% (active).
With `O=C(Nc1cccc2ccccc12)N1CCN(Cc2ccc3c(c2)OCO3)CC1` the inhibition was 72.6% (active).
`CN(CCc1ccccn1)S(=O)(=O)c1ccc2c3c(cccc13)C(=O)N2` was tested, and the inhibition was 130% (active).
With `NC(=O)C1CCN(C(=O)COc2ccc3c4c(c(=O)oc3c2)CCC4)CC1` the inhibition was -0.32% (inactive).
`COc1ccc(CNC(=O)c2c[nH]c3c(OC)cc(OC)cc3c2=O)cc1` was tested, and the inhibition was -2.04% (inactive).
For `Cc1nn(-c2ccccc2)nc1C(=O)OCC(=O)N1CCCCC1C` (centres undefined), the inhibition was -2.48% (inactive).
In the case of `COc1ccc(-c2ccc(C(=O)NC(C)C)c3occc23)c(C)c1`, the inhibition is reported as 112% (active).
With `COc1ccc2c(c1)cc1n2CCN=C1NN` the inhibition was 108% (active).
For `COCCNc1nc(-n2nc(C)cc2C)nc2sc3c(c12)CCCC3`, the inhibition was 109% (active).
With `c1ccc2c(NC3C4CC5CC(C4)CC3C5)nc(N3CCOCC3)nc2c1` (centres undefined) the inhibition was 134% (active).
